This note sets out measurements from PubChem BioAssay (NCATS).

Inconclusive results are not listed. A call without a number means that no potency is given here. Active and inactive are the calls of the source. The call rests on the fitted dose curve; in most records, active means well fitted cell-killing curve with a large enough effect; inconclusive means small, poorly fitted or top-dose-only effect, or effect the other way; inactive means flat fitted curve, though single readings scatter.
Potency means the concentration at half of the fitted maximal effect.

The subject of this experiment is OV90. In words: Primary qHTS to identify gynecologic anti-cancer compounds using libraries of approved drugs and bioactive compounds (AID 1345084). Further: nearly all actives have a fitted effect of over 55% in size. Particulars: Gynecologic cancer cell panel viability, ATPlite luminescence, 48 h; series mostly up to 57.5 µM. The method in brief: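 Five-point cytotoxicity, 48 h drug exposure at 37 C, 5% CO2, on cells seeded 16 h beforehand. ATP content read by ATPlite luminescence.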
For `CN[C@@H](C)C(=O)N[C@H]1CN(C(=O)CC(C)C)CC[C@H]2CC[C@@H](C(=O)NC(c3ccccc3)c3ccccc3)N2C1=O`, the Potency result was “inactive”.

For the compound `CC(C)(C)NC(=O)Nc1cccc(Nc2ncc(F)c(NC(C)(C)CO)n2)c1`, the Potency entry was “inactive”.

As to `CC(C)C(=O)Nc1ncc(-c2cc(C(F)F)nn2-c2c(Cl)cccc2Cl)s1`, the Potency entry was “inactive”.

`CC(C)OC(=O)C(C)(C)Oc1ccc(C(=O)c2ccc(Cl)cc2)cc1`: the Potency entry is “inactive”.

With `C=C1C(=O)[C@@]23C(CC[C@@H]1[C@H]2O)[C@@]12CO[C@]3(O)[C@@H](O)[C@@H]1C(C)(C)CC[C@@H]2O` (stereo partly drawn), the Potency result is “inactive”.

For `COc1ncc(-c2ccc3nccc(-c4ccnnc4)c3c2)cc1NS(=O)(=O)c1ccc(F)cc1F`, the Potency was 3.55 µM (active).

As for `CC(C)n1nc(-c2ccc3oc(N)nc3c2)c2c(N)ncnc21`, the Potency is 0.316 µM (active).

For `CCOc1ccc(Nc2nc(-c3c(C)nc4ccccn34)cs2)cc1`, the Potency is 1.41 µM (active).

With `COc1cc(N2CCC(N3CCN(C)CC3)CC2)ccc1Nc1ncnc(Nc2ccccc2S(=O)(=O)C(C)C)n1`, the Potency is 8.91 µM (active).

Take `COCCOC(=O)C1=C(C)NC2=C(C(=O)CC(c3ccccc3OC)C2)C1c1cccc(O)c1` (stereo not drawn): the Potency entry was “inactive”.

`COCCOc1nc(-c2ccc(Cl)c(Cl)c2)n(-c2ccc(NC(=O)CCl)cc2)n1`: the Potency result is “inactive”.

Take `NC(=O)c1cccc2[nH]c(-c3ccc([C@H]4CCCN4)cc3F)nc12`: the Potency was 14.1 µM (active).

In the case of `CC(=O)O[C@]1(C(C)=O)CC[C@H]2[C@@H]3C=C(Cl)C4=CC(=O)[C@@H]5C[C@@H]5[C@]4(C)[C@H]3CC[C@@]21C`, the Potency entry was “inactive”.
